Records with an inconclusive call do not appear. The source holds several records for some structures; these can differ, active in one and inactive in another. Activity calls are given as the source filed them. Rule for the calls: active = hit-call score of the fitted dose curve at least 0.9, where 1 is the maximum; inconclusive = response in the unintended direction; inactive = score below 0.9.
How the values were obtained:
[1] = TOX21_p53_BLA_p2_viability: Viability Assessment in the Tox21 HCT-116 p53 Agonism Beta-lactamase Assay, Phase 2 (AID 2283591);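 note: compound exposure lasted 16 h at 37 °C; actives lower the ATP signal meaning cytotoxicity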
Procedure, shortened: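 HCT-116 p53-bla cells (4000/well) rested 5 h at 37C, then received compounds in DMSO (217-fold dilution) for 16 h at 37C, 5% CO2. After the CCF4 read, CellTiter-Glo was added; ATP luminescence was read after 30 min at room temperature.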

[2] = target: Cellular tumor antigen p53 (Homo sapiens) (UniProt P04637); assay: TOX21_p53_BLA_p2_ratio: Tox21 HCT-116 p53 Agonism Beta-lactamase Assay, Ratio, Phase 2 (AID 2283592)
Procedure, shortened: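 DMSO-normalized, positive-direction endpoint derived from the 460 nm/530 nm FRET ratio in HCT116 p53 beta-lactamase reporter cells exposed 16 h at 37C and loaded with CCF4-AM for 2 h.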

[3] = TOX21_p53_BLA_p3_viability: Viability Assessment in the Tox21 HCT-116 p53 Agonism Beta-lactamase Assay, Phase 3 (AID 2283593);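 note: cells exposed to compound for 16 h before reading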
Procedure, shortened: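 HCT-116 cells (4000/well) rested 5 h at 37C, then got DMSO compounds by pin tool (217-fold dilution) for 16 h at 37C, 5% CO2. After the bla read, CellTiter-Glo was added and luminescence read at 30 min, room temperature.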

[4] = target: Cellular tumor antigen p53 (Homo sapiens) (UniProt P04637); assay: TOX21_p53_BLA_p3_ratio: Tox21 HCT-116 p53 Agonism Beta-lactamase Assay, Ratio, Phase 3 (AID 2283596)
Procedure, shortened: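 Cells were seeded at 4000/well, rested 5 h at 37C, then dosed with DMSO compound solutions (217-fold dilution) for 16 h. CCF4-AM substrate was loaded for 2 h at room temperature, and the 460/530 nm emission ratio was fitted for gain of signal versus DMSO.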

[5] = TOX21_p53_BLA_p4_viability: Viability Assessment in the Tox21 HCT-116 p53 Agonism Beta-lactamase Assay, Phase 4 (AID 2283597);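 note: hits lower the luminescence signal meaning cytotoxicity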
Procedure, shortened: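 In this multiplexed secondary endpoint, HCT116 cells (4000 per well, compound at 5 h, 16 h treatment) received CellTiter-Glo after the beta-lactamase read. Luminescence after 30 min RT reflects ATP, and falling signal marks cytotoxicity.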

[6] = target: Cellular tumor antigen p53 (Homo sapiens) (UniProt P04637); assay: TOX21_p53_BLA_p5_ratio: Tox21 HCT-116 p53 Agonism Beta-lactamase Assay, Ratio, Phase 5 (AID 2283599)
Procedure, shortened: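 HCT-116 cells carrying a p53-inducible beta-lactamase reporter were seeded at 4000 cells/well and dosed after 5 h with compound in DMSO (217-fold dilution). After 16 h at 37C, CCF4-AM substrate was added for 2 h, and the 460/530 nm emission ratio was scored as gain-of-signal versus DMSO.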

[7] = TOX21_p53_BLA_p5_viability: Viability Assessment in the Tox21 HCT-116 p53 Agonism Beta-lactamase Assay, Phase 5 (AID 2283600)
Procedure, shortened: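 Here cell health was gauged by ATP levels in wells holding 4000 cells, each treated 16 h with DMSO-delivered compounds at 217-fold dilution; reduced luminescence marked toxicity.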

[8] = target: Cellular tumor antigen p53 (Homo sapiens) (UniProt P04637); assay: TOX21_p53_BLA_p4_ratio: Tox21 HCT-116 p53 Agonism Beta-lactamase Assay, Ratio, Phase 4 (AID 2283601)
Procedure, shortened: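 HCT116 cells carrying an inducible beta-lactamase reporter were plated at 4000 cells/well, rested 5 h, then exposed to compounds in DMSO (217-fold dilution) for 16 h at 37C. CCF4-AM substrate was loaded 2 h at room temperature; 460/530 nm emission ratio scored gain-of-signal versus DMSO.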

Cellular tumor antigen p53 (Homo sapiens), sequence (P04637 whole entry, looked up): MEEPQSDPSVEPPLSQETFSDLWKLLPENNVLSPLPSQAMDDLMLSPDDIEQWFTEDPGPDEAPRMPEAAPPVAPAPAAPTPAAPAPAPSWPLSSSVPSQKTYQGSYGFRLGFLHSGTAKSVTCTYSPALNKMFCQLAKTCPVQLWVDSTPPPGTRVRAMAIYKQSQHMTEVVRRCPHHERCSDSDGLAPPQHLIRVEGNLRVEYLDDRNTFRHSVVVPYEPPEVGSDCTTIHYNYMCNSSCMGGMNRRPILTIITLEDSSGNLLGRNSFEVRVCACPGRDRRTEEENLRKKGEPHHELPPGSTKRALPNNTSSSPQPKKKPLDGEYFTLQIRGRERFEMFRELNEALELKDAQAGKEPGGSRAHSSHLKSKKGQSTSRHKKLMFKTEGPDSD

For O=C1C(c2[nH]c3ccc(S(=O)(=O)O)cc3c2O)=Nc2ccc(S(=O)(=O)O)cc21, the outcome [1] was “inactive”, the outcome [2] was “inactive” and the outcome [3] was “inactive”. For the same molecule, the outcome [4] was “inactive”, the outcome [5] was “inactive” and the outcome [6] was “inactive”. For the same molecule, the outcome [7] was “inactive” and the outcome [8] was “inactive”.

With CC(C)=CCO the outcome [2] was “inactive”, the outcome [3] was “inactive” and the outcome [4] was “inactive”. For the same molecule, the outcome [5] was “inactive” and the outcome [6] was “inactive”.

With O=C(O)CCCCCCCC(=O)O the outcome [1] was “inactive”, the outcome [2] was “inactive” and the outcome [3] was “inactive”. For the same molecule, the outcome [4] was “inactive”, the outcome [5] was “inactive” and the outcome [6] was “inactive”. The outcome [7] was “inactive” and the outcome [8] was “inactive”.

In the case of CC(=O)O[C@]1(C(C)=O)CC[C@H]2[C@@H]3C[C@H](C)C4=CC(=O)CC[C@]4(C)[C@H]3CC[C@@]21C, the outcome [1] is reported as “inactive”, the outcome [2] is reported as “inactive” and the outcome [3] is reported as “inactive”. For the same molecule, the outcome [5] was “inactive”, the outcome [6] was “inactive” and the outcome [8] was “inactive”.

For CC(C)[C@H]1CC[C@@H](C)CC1=O, the outcome [1] was “inactive”, the outcome [2] was “inactive” and the outcome [3] was “inactive”. The outcome [6] was “inactive” and the outcome [7] was “inactive”.

In the case of O=c1[nH]nnc2ccccc12, the outcome [2] is reported as “inactive”, the outcome [3] is reported as “inactive” and the outcome [4] is reported as “inactive”. For the same molecule, the outcome [5] was “inactive”, the outcome [6] was “inactive” and the outcome [7] was “inactive”. The outcome [8] was “inactive”.

For C=C(C)C(=O)O[C@H]1C[C@@H]2CC[C@@]1(C)C2(C)C, the outcome [1] was “inactive”, the outcome [2] was “inactive” and the outcome [3] was “inactive”. The outcome [4] was “inactive”, the outcome [6] was “inactive” and the outcome [8] was “inactive”.

For CC(C)OP(=O)(CP(=O)(OC(C)C)OC(C)C)OC(C)C, the outcome [1] was “inactive”, the outcome [2] was “inactive” and the outcome [3] was “inactive”. For the same molecule, the outcome [4] was “inactive”, the outcome [6] was “inactive” and the outcome [8] was “inactive”.

With CC(=O)Nc1ccccc1O the outcome [1] was “inactive”, the outcome [2] was “inactive” and the outcome [5] was “inactive”. For the same molecule, the outcome [8] was “inactive”.

For CC(C)=CCCC(C)=CCCC(C)=CCO, the outcome [1] was “inactive”, the outcome [2] was “inactive” and the outcome [3] was “inactive”. The outcome [5] was “inactive”, the outcome [6] was “inactive” and the outcome [7] was “inactive”. For the same molecule, the outcome [8] was “inactive”.

For CCCCCCCCCCCCN(CCCCCCCCCCCC)CCCCCCCCCCCC, the outcome [2] was “inactive”, the outcome [3] was “inactive” and the outcome [4] was “inactive”. For the same molecule, the outcome [5] was “inactive”.

With Cc1ccc(S)cc1 the outcome [1] was “inactive”, the outcome [2] was “inactive” and the outcome [3] was “inactive”. For the same molecule, the outcome [4] was “inactive”, the outcome [6] was “inactive” and the outcome [7] was “inactive”.

In the case of O=C(OCc1ccccc1)C(=O)OCc1ccccc1, the outcome [1] is reported as “inactive”, the outcome [2] is reported as “inactive” and the outcome [6] is reported as “inactive”. The outcome [8] was “inactive”.

With OC1OC[C@@H](O)[C@H](O)[C@H]1O (stereo not given in full) the outcome [1] was “inactive”, the outcome [2] was “inactive” and the outcome [3] was “inactive”. The outcome [4] was “inactive”, the outcome [6] was “inactive” and the outcome [7] was “inactive”.

For O=C(Oc1ccccc1)c1ccc(O)cc1, the outcome [1] was “inactive”, the outcome [2] was “inactive” and the outcome [3] was “inactive”. For the same molecule, the outcome [4] was “inactive”, the outcome [6] was “inactive” and the outcome [7] was “inactive”. The outcome [8] was “inactive”.

In the case of C[C@]12CC[C@H]3[C@@H](CCC4=CC(=O)CC[C@@]43C)[C@@H]1CC[C@@H]2C(=O)CO, the outcome [1] is reported as “inactive”, the outcome [2] is reported as “inactive” and the outcome [3] is reported as “inactive”. For the same molecule, the outcome [4] was “inactive”, the outcome [5] was “inactive” and the outcome [6] was “inactive”. The outcome [7] was “inactive” and the outcome [8] was “inactive”.

For COC(=O)c1ccc(C)cc1, the outcome [2] was “inactive”, the outcome [3] was “inactive” and the AC50 [4] was 0.353 nM (active). The outcome [4] was “inactive”, the outcome [5] was “inactive” and the outcome [6] was “inactive”. For the same molecule, the outcome [7] was “inactive”, the AC50 [8] was 0.134 nM (active) and the outcome [8] was “inactive”.

In the case of CCCCOCCOCCSC#N, the outcome [1] is reported as “inactive”, the outcome [2] is reported as “inactive” and the outcome [4] is reported as “inactive”. The outcome [5] was “inactive”, the outcome [6] was “inactive” and the outcome [7] was “inactive”. The outcome [8] was “inactive”.

In the case of O=C(O)COCCN1CCN(C(c2ccccc2)c2ccc(Cl)cc2)CC1 (stereo not given), the outcome [1] is reported as “inactive”, the outcome [2] is reported as “inactive” and the outcome [3] is reported as “inactive”. For the same molecule, the outcome [4] was “inactive”, the outcome [5] was “inactive” and the outcome [6] was “inactive”. For the same molecule, the outcome [7] was “inactive” and the outcome [8] was “inactive”.

For CSc1nc(NC2CC2)nc(NC(C)(C)C)n1, the outcome [1] was “inactive”, the outcome [3] was “inactive” and the outcome [5] was “inactive”. The outcome [6] was “inactive”.

With CC(C#N)(CCC(=O)O)N=NC(C)(C#N)CCC(=O)O (stereo not given) the outcome [1] was “inactive”, the outcome [3] was “inactive” and the outcome [6] was “inactive”. For the same molecule, the outcome [7] was “inactive” and the outcome [8] was “inactive”.

With CCCC/C=C\CCCCCCCCCC=O the outcome [1] was “inactive”, the outcome [2] was “inactive” and the outcome [3] was “inactive”. The outcome [4] was “inactive”, the outcome [5] was “inactive” and the outcome [6] was “inactive”. For the same molecule, the outcome [7] was “inactive” and the outcome [8] was “inactive”.

With CCCCCCCCCCC(CO)CCCCCCCC (stereo not given) the outcome [1] was “inactive”, the outcome [2] was “inactive” and the outcome [3] was “inactive”. For the same molecule, the outcome [5] was “inactive”, the outcome [7] was “inactive” and the outcome [8] was “inactive”.

In the case of CC(C)c1ccc(C(C)C)cc1, the outcome [2] is reported as “inactive”, the outcome [3] is reported as “inactive” and the outcome [4] is reported as “inactive”. For the same molecule, the outcome [5] was “inactive”, the outcome [6] was “inactive” and the outcome [7] was “inactive”. For the same molecule, the outcome [8] was “inactive”.

In the case of CC(C)(C)C(=O)c1ccccc1, the outcome [1] is reported as “inactive”, the outcome [2] is reported as “inactive” and the outcome [3] is reported as “inactive”. The outcome [6] was “inactive”, the outcome [7] was “inactive” and the outcome [8] was “inactive”.

In the case of CCCCNC(=O)NS(=O)(=O)c1ccc(C)cc1, the outcome [2] is reported as “inactive”, the outcome [3] is reported as “inactive” and the outcome [4] is reported as “inactive”. For the same molecule, the outcome [5] was “inactive”, the outcome [6] was “inactive” and the outcome [7] was “inactive”. The outcome [8] was “inactive”.

For CCC(=O)OCCC(C)CCC=C(C)C (stereo not given), the outcome [1] was “inactive”, the outcome [2] was “inactive” and the outcome [5] was “inactive”. For the same molecule, the outcome [6] was “inactive” and the outcome [7] was “inactive”.

In the case of Cc1ccccc1C=O, the outcome [1] is reported as “inactive”, the outcome [3] is reported as “inactive” and the outcome [5] is reported as “inactive”. The outcome [6] was “inactive”, the outcome [7] was “inactive” and the outcome [8] was “inactive”.

Reference: PubChem BioAssay (EPA / NIEHS)
